Screens deposited in PubChem by National Center for Advancing Translational Sciences (NCATS).
Hits are enriched below; roughly 19% of the tested compounds scored in any of these assays.
HT1080 IDH1KD tx – toxicity to HT-1080 IDH1 knockdown cells (counter line). Potency, µM (top dose mostly 46.1 µM), for the others: top-dose activity, negative = toxicity, usual class: cytotoxic. HT-1080 IDH1 knockdown viability, ATP luminescence, 48 h. AID 686971. 360,000 compounds, 2% hits;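 further: potency means the concentration at half of the fitted maximal effect; 0% = DMSO wells and -100% = cell-free medium wells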
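HT-1080-IDH1KD cells (IDH1 knocked down), 750/well in RPMI with 5% FBS, treated with compound 48 h at 37 degrees C. Viability by CellTiter-Glo luminescence, normalised to DMSO and no-cell wells; concentration-response curves classed.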
IL-1B inflam inh – inflammasome signaling inhibition, IL-1 beta readout | activity change, % at 57.5 µM | THP-1 LPS/ATP IL-1B secretion, AlphaLISA, 16 h; active compounds read low | AID 743279 | 360,000 compounds, 4.7% hits; in the data active means activity change below about -50%; inconclusive means mostly about -30% to -49%
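Secreted IL-1B measured by AlphaLISA bead assay after 16 h compound exposure of THP-1 cells; compounds (final up to 57.5 uM) added 1 h before LPS (250 ng/mL) and ATP (1.25 mM) stimulation; lower signal means less secretion.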
DT40 TDP1 CPT – DT40-hTDP1 cell growth loss with CPT; chicken DT40 Tdp1-/-;hTDP1 cells + 20 nM CPT, ATP luminescence, 48 h; Potency, µM (titrated, usually from 46.2 µM), inactives show at the highest dose activity change, negative = growth inhibition, hits mostly inhibitors; 420,000 compounds, 12% hits; AID 686979; further: potency means the concentration at half of the fitted maximal effect; nearly all actives have a fitted effect of over 55% in size
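Chicken DT40 Tdp1-/- cells complemented with human TDP1, 400 cells/well, exposed to compounds plus 20 nM camptothecin for at least 48 h at 37 C; viability read as ATP content by CellTiter-Glo luminescence.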
HT1080-NT tox – kills 2HG-producing HT-1080-NT fibrosarcoma cells. Potency, µM (highest dose often 46.1 µM), for inactives: at the top dose activity, negative = less viability, actives largely listed as cytotoxic. AID 686970. 360,000 compounds, 1.6% hits. HT-1080-NT fibrosarcoma viability, CellTiter-Glo ATP luminescence, 48 h;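 further: NT is the 2HG producing partner of a matched IDH1 knockdown line; potency means the concentration at half of the fitted maximal effect; 0% = DMSO-treated cells and -100% = media-only wells without cells; nearly all actives have a fitted effect of over 55% in size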
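HT-1080-NT fibrosarcoma cells (2HG-overproducing), 750 cells/well in RPMI with 5% FBS, dosed after 2 h and incubated 48 h at 37C. CellTiter-Glo luminescence normalized to DMSO and no-cell wells; concentration-response curves fitted and classed.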
DT40 TDP1 no CPT – qHTS for Inhibitors of human tyrosyl-DNA phosphodiesterase 1 (TDP1): qHTS in cells in absence of CPT | DT40 Tdp1-/- hTDP1 cells, no CPT, ATP luminescence, 48 h | Potency, µM (titrated, usually from 46.2 µM), for the others: at the top dose activity change, negative = growth inhibition, most hits filed as inhibitors | 420,000 compounds, 15% hits; further: potency means the concentration at half of the fitted maximal effect; nearly all actives have a fitted effect of over 55% in size
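Compound effects on proliferation are scored in DT40 Tdp1-/-;hTDP1 cells in the absence of CPT. ATP levels (CellTiter-Glo luminescence) are recorded after a ≥48 hr, 37 °C incubation.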
Active calls of the source: *; u = inconclusive; x = not tested or not shown; [ ] = remark or other dose. Unless noted, the call rests on the fitted dose curve; in most records, active means well fitted curve in the direction sought with a large enough effect; inconclusive means small, poorly fitted or top-dose-only effect, or another doubt; inactive means no such curve, though single readings can be large; an effect the other way counts as inactive or inconclusive. Unless noted, on the % scale 0 is the no-effect control and ±100 the full control effect.

SMILES | HT1080 IDH1KD tx | IL-1B inflam inh | DT40 TDP1 CPT | HT1080-NT tox | DT40 TDP1 no CPT
Cc1cc(N2CCCCC2)nc2ccc(NC(=O)c3cccc(Cl)c3)cc12 | x | x | 23µM* | x | 21µM*
Cc1ccc(CNC(=O)c2ccc(N3CCCC3=O)cc2)cc1 | 10% | -11 | -5% | 23% | -2%
CC(=O)c1ccc(OCC(=O)N(CCC2=CCCCC2)c2c(N)n(Cc3ccccc3)c(=O)[nH]c2=O)cc1 | -1% | 1 | 23µM* | 0% | u
CC1(C)CC(=O)CC(C)(C)N1OC(=O)c1ccccn1 | 19% | 10 | -9% | 12% | 1%
COc1cccc(C2NC(=O)CCC2[N+](=O)[O-])c1 (configuration not stated) | 21% | 37 | 51% | -1% | -7%
Cc1ccc(C(=O)Nc2nnc(COc3ccccc3)s2)cc1 | 13% | -1 | 3% | 10% | -12%
CCCCCCSc1ccc(-c2nc3ccccn3c2NCCCC)cc1 | 4% | u | 23µM* | 2% | 15µM*
CCc1c(C)nc2nncn2c1Nc1ccc(Cl)cc1 | x | x | u | x | 9.2µM*
Cc1ccc(N=CC2=C(O)CC(c3ccc(Cl)cc3)CC2=O)cc1 (configuration not stated) | -9% | -1 | -8% | 0% | -27%
CC(=O)c1ccc(Nc2cnn(C34CC5CC(CC(CC(=O)O)(C5)C3)C4)c(=O)c2Cl)cc1 | 0% | -8 | 21% | -9% | -3%
O=C(CNS(=O)(=O)N1CCOCC1)N/N=C/c1cccnc1 | -1% | 15 | 32% | -4% | -12%
CCOC(=O)C1CN(S(=O)(=O)c2ccc(Cl)cc2)c2cc(S(=O)(=O)CC)ccc2O1 (configuration not stated) | 2% | -23 | 15% | 6% | 1%
O=c1c2ccccc2oc2cc(NCCCn3ccnc3)ccc12 | 1% | -19 | u | 0% | u
O=C(NC1CCN(Cc2ccccc2)CC1)c1cccc(S(=O)(=O)Nc2ccc(Br)cc2)c1 | -19% | u | 21µM* | -19% | u
O=C(CC1N=C(Cc2ccccc2)NNC1=O)N/N=C/c1ccc([N+](=O)[O-])cc1 (configuration not stated) | -2% | 1 | 17% | -5% | -2%
Cc1ccc(Cc2c(-c3ccc(C#N)cc3)nc3c4ccccc4ccn23)cc1 | 7% | 3 | u | -1% | u
O=C(NCc1ccc2c(c1)OCO2)c1ccc2c(c1)S(=O)(=O)c1ccccc1C2=O | 2% | u | u | 7% | u
O=C(CCl)NNC(=O)c1c(O)c2ccccc2[nH]c1=O | 15µM* | -102* | 4.6µM* | 12µM* | 5.2µM*
CCOC(=O)C1CCN(C(=O)CNC(=O)c2nn(-c3ccc(OC)c(OC)c3)c(=O)c3ccccc23)CC1 | 3% | -26 | 3% | 1% | u
CCOc1cc(-c2nnc(SCC(=O)NCc3ccccc3)nc2-c2ccc(OC)c(OCC)c2)ccc1OC | x | x | 5.8µM* | x | 3.3µM*
Cc1c(Cl)sn(-c2ccc(Cl)cc2)c1=O | 2.6µM* | u | 0.26µM* | 26µM* | 0.026µM*
O=C(C1CCCCC1)N1CCC2CC1c1cc(Cl)ccc12 (configuration not stated) | 9% | 7 | u | 8% | u
CC(O)(c1ccccc1)c1nc(-c2cccc(C(=O)O)c2)cs1 (configuration not stated) | u | 29 | -21% | 20% | -11%
Cc1ccccc1OCCCCn1c(C2CC(=O)N(c3ccccc3Cl)C2)nc2ccccc21 (configuration not stated) | x | x | u | x | -18%
CCOC(=O)C1=C(C)NC(C)=C(C(=O)OCC)C1c1cccc([N+](=O)[O-])c1 | -29% | -2 | u | -2% | 23µM*
SMILES | HT1080 IDH1KD tx | IL-1B inflam inh | DT40 TDP1 CPT | HT1080-NT tox | DT40 TDP1 no CPT
COc1ccc(C(=O)CC(=O)C(=O)Nc2ccc(Cl)cc2)cc1 | u | 3 | u | -2% | 21µM*
COCCn1nnnc1C(c1cccs1)N1CCN(c2nc3ccccc3s2)CC1 (configuration not stated) | -18% | -17 | u | -1% | 23µM*
CC(C)(C)c1nnc(NC(=O)CCS(=O)(=O)c2ccccc2)s1 | u | -103* | 7.3µM* | -17% | 23µM*
c1ccc2c(CSCCc3ccncc3)cccc2c1 | -16% | 17 | 23µM* | -12% | 21µM*
COc1ccc(Nc2ccnc3ccccc23)cc1 | -23% | u | 13µM* | -15% | 16µM*
CCCN1CCN(c2ncnc3sc(C(=O)Nc4ccc(C(C)C)cc4)c(C)c23)CC1 | x | x | 21µM* | x | u
Cc1[nH]c(-c2ccco2)nc1C(=O)O | 0% | -4 | -17% | 2% | -15%
COc1cccc(CNC(=O)CSc2n[nH]c(-c3ccccc3Cl)n2)c1OC | x | x | -28% | x | -23%
O=C(NC1CCCCC1)c1ccc2ccccc2c1O | 0% | -61* | u | -19% | 15µM*
Cc1ccc(CN(C(=O)Nc2cccc(Cl)c2)c2ccccn2)cc1 | x | x | u | x | 16µM*
O=C(Nc1nc2ccc(S(=O)(=O)N3CCCC3)cc2s1)C1CCCCC1 | 15µM* | -5 | 2.6µM* | 21µM* | 4.6µM*
CC(=O)N(CCC(Cc1ccccc1)c1ccc2c(c1)OCO2)Cc1ccccc1F (configuration not stated) | 0% | -4 | u | -3% | u
Clc1ccc(CON/C=N/c2ncnc3sccc23)c(Cl)c1 | -8% | u | 13µM* | -16% | 10µM*
Cc1ccc(C)c(N(CC(=O)NC2CCCC2)S(=O)(=O)c2ccccc2)c1 | -22% | u | 12µM* | -24% | 8.2µM*
CCCCCCSc1cccc(-c2nc3ccc(Cl)cn3c2NCCCC)c1 | 0% | 3 | 16µM* | 6% | 13µM*
CN(C)c1ccc(C(=S)N2CCCCCC2)cc1 | u | 3 | u | -21% | 16µM*
COc1ccc(CN(C)C(=O)C2CSC3(C)CCC(=O)N23)c(OC)c1 (configuration not stated) | -4% | 0 | 12µM* | -5% | 15µM*
CC(C)(O)C#Cc1ccc(C(=O)NCCN2Cc3ccccc3OC(c3ccccc3F)C2)o1 (configuration not stated) | x | x | 10%[9.04 µM] | x | -28%
